# Reference: PubChem BioAssay (NCATS)
# Inconclusive results are not listed. A call without a number means that no potency is given here. Active and inactive are the calls of the source. Unless noted, the call rests on the fitted dose curve; in most records, active means well fitted curve in the direction sought with a large enough effect; inconclusive means small, poorly fitted or top-dose-only effect, or another doubt; inactive means no such curve, though single readings can be large; an effect the other way counts as inactive or inconclusive.
# Tests used:
# [1] = target: M-phase phosphoprotein 8 (Homo sapiens) (UniProt Q99549); assay: qHTS Validation Assay for Inhibitors for MPP8 Chromodomain Interactions with Methylated Histone Tails (AID 488949); further: nearly all actives have a fitted effect of over 55% in size; further: potency means the concentration at half of the fitted maximal effect
# Procedure, shortened: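 Disruption of the preformed MPP8–trimethyl-H3K9 peptide complex (both 50 nM, 30 min, RT) is measured after 30 min compound exposure, using AlphaScreen proximity beads; aurintricarboxylic acid titration serves as plate control.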
# [2] = target: Chromobox protein homolog 1 (Homo sapiens) (UniProt P83916); assay: qHTS Validation Assay for Inhibitors of HP1-beta Chromodomain Interactions with Methylated Histone Tails (AID 488953); further: nearly all actives have a fitted effect of over 50% in size; further: potency means the concentration at half of the fitted maximal effect
# Sequence of Chromobox protein homolog 1 (Homo sapiens) (P83916 whole entry, looked up): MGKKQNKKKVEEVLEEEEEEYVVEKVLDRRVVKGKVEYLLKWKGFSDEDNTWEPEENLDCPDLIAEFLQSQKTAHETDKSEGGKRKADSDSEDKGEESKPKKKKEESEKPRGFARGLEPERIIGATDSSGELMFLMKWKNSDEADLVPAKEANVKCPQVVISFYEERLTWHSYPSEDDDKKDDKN
# Procedure, shortened: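 HP1-beta (50 nM) preformed 30 min with biotinylated H3(1-18)K9me3 peptide (50 nM) in PBS pH 7.4, 0.01% Tween-20. Compounds added for 30 min at room temperature. Complex disruption read by AlphaScreen with streptavidin donor/nickel chelate acceptor beads (10 ug/mL each).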
# [3] = target: Transient receptor potential cation channel subfamily V member 1 (Homo sapiens) (UniProt Q8NER1); assay: HTS Assay for Compounds that Act as Enhancers of the Vanilloid Receptor 1 (AID 488979)
# Procedure, shortened: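 TRPV1 cells loaded with Fluo-8 calcium dye; compound added and Ca2+ signal (ex 480/em 520 nm) followed 3 min, then capsaicin at EC20 added and read 2 more min to detect enhancement.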
# [4] = target: D(1A) dopamine receptor (Homo sapiens) (UniProt P21728); assay: HTS Assay for Allosteric Agonists of the Human D1 Dopamine Receptor: Primary Screen for Agonists (AID 488981)
# Sequence of D(1A) dopamine receptor (Homo sapiens) (P21728 whole entry, looked up): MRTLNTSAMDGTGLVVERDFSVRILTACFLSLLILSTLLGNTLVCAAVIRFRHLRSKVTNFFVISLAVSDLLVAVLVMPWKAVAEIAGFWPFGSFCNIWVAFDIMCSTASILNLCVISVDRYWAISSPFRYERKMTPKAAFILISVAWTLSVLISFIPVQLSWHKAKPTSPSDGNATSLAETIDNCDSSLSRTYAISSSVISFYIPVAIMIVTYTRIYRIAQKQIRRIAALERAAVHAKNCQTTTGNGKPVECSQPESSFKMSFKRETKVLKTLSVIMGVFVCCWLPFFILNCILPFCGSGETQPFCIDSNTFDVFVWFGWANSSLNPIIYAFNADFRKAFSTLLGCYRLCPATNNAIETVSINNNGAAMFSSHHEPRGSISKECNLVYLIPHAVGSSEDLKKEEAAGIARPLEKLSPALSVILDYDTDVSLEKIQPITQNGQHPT
# Procedure, shortened: (§1)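 Tetracycline-induced HEK293 Trex D1 cells with forced coupling to calcium, loaded with no-wash calcium dye; kinetic fluorescence read 180 s after compound addition for agonism, then a further 180 s after an EC20 dopamine challenge for potentiation.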
# [5] = target: D(1A) dopamine receptor (Homo sapiens) (UniProt P21728); assay: HTS Assay for Allosteric Agonists of the Human D1 Dopamine Receptor: Primary Screen for Potentiators (AID 488982)
# Procedure, shortened: as §1
# [6] = target: D(1A) dopamine receptor (Homo sapiens) (UniProt P21728); assay: HTS Assay for Allosteric Agonists of the Human D1 Dopamine Receptor: Primary Screen for Antagonists (AID 488983);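 further: calcium flux response to an EC80 dopamine challenge measured with no-wash dye; nearly all actives have a fitted effect of over 65% in size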
# Procedure, shortened: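 Tetracycline-induced HEK293 T-REx D1 line, force-coupled to calcium flux, read with no-wash calcium dye. Compound added after 10 s baseline, read 180 s for agonism, then EC80 dopamine added and read a further 180 s.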
# [7] = target: ATPase family AAA domain-containing protein 5 (Homo sapiens) (UniProt Q96QE3); assay: Validation screen for small molecules that inhibit ELG1-dependent DNA repair in human embryonic kidney (HEK293T) cells expressing luciferase-tagged ELG1 (AID 493107);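 further: cells co-treated with the DNA-damaging agent 5-fluorouridine alongside compound; series mostly up to about 46 µM; inhibitors lower the ELG1-luciferase luminescence signal; nearly all actives have a fitted effect of over 70% in size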
# Sequence of ATPase family AAA domain-containing protein 5 (Homo sapiens) (Q96QE3 whole entry, looked up, the tested form may be a part): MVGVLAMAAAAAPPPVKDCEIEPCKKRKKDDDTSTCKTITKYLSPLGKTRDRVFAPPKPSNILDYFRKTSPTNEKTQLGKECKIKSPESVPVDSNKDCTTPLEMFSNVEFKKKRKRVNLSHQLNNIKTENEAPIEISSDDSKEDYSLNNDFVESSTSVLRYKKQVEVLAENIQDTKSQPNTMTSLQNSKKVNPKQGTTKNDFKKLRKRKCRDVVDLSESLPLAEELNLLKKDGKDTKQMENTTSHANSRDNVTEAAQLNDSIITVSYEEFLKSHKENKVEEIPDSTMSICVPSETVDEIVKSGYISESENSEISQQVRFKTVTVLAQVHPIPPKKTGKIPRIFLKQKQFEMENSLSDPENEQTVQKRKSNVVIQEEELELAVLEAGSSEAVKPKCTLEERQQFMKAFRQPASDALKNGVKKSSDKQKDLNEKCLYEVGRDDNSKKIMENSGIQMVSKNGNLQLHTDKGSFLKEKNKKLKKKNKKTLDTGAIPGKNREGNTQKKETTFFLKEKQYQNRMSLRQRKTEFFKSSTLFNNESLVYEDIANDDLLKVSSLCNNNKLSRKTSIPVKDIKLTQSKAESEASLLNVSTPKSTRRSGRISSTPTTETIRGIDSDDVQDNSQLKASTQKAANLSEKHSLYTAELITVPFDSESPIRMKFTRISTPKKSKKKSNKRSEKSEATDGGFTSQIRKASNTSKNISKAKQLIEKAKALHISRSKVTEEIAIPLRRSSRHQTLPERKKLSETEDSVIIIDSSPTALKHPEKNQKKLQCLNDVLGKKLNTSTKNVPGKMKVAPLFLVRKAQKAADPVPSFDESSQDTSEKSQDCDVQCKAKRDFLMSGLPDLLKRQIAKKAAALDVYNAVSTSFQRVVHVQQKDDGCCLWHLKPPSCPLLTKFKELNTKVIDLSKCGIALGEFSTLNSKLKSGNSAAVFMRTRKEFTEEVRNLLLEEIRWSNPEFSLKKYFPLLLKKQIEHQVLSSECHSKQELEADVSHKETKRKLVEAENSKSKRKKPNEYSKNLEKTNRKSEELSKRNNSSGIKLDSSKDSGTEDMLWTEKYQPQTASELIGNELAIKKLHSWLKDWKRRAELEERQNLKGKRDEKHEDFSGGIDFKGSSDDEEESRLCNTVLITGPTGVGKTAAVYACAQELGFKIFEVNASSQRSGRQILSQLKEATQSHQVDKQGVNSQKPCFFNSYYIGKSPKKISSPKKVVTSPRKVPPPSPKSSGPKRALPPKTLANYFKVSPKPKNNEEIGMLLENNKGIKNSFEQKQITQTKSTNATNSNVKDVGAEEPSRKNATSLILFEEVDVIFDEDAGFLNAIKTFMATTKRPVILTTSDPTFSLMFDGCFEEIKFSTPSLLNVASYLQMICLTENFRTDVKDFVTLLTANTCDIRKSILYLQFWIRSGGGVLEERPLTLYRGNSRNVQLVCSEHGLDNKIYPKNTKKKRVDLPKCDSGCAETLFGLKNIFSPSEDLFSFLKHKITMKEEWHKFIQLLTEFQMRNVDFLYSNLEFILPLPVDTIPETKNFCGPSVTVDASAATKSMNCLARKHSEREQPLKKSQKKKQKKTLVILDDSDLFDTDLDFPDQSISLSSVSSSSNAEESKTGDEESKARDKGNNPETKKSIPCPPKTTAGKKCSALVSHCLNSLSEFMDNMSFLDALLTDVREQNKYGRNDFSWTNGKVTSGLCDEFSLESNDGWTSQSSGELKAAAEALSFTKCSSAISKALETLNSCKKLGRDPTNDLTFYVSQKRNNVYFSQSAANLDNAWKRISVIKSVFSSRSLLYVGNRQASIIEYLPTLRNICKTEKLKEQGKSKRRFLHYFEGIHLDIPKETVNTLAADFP
# Procedure, shortened: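 HEK293T cells expressing luciferase-tagged ELG1, 2,000 per well, treated with 5-fluorouridine plus compound for 16 h at 37 C. ONE-Glo luminescence after 30 min at room temperature reports ELG1 reporter level.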
# [8] = Nrf2 qHTS screen for inhibitors: Validation (AID 493153; active means well fitted inhibition curve with a large enough effect in the main read-out, with a control signal flat, not every such curve was filed as active); settings: viability change: measured here: cytotoxicity max response
# Procedure, shortened: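 A549 cells carrying ARE-firefly luciferase reporter, 5000 cells/well in 5% FBS OPTI-MEM, treated with compound over a concentration series for 18-24 h at 37 C. Luciferase luminescence gave Nrf2 activity; CellTiter-Fluor fluorescence gave viability.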
# [9] = qHTS for Inhibitors of Cell Surface uPA Generation: Validation Assay (AID 493164)
# Procedure, shortened: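 RAW 264.7 cells (4000/well) were plated overnight, then exposed for 18 h at 37 C, 5% CO2 to compounds in a 7-point 1:5 titration (2.45 nM–38.3 uM final). Intracellular ATP was read by ATP-Lite luminescence.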
# [10] = target: Galactokinase (Homo sapiens) (UniProt P51570); assay: qHTS Validation Assay for Inhibitors of Human Galactokinase (GALK) (AID 493189)
# Sequence of Galactokinase (Homo sapiens) (P51570 whole entry, looked up): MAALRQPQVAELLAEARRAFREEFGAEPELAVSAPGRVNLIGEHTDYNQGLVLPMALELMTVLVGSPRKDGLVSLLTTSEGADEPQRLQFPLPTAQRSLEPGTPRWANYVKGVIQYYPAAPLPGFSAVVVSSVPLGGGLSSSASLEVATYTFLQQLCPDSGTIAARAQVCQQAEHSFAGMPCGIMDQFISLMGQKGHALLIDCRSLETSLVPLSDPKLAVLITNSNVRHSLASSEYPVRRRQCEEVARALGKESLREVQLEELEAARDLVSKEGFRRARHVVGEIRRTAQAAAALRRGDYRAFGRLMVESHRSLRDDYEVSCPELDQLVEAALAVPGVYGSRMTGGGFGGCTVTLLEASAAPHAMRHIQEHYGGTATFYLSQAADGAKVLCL
# Procedure, shortened: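 Compounds were pin-transferred into ATP buffer, then GALK-galactose mix was added (final 5 nM enzyme, 100 uM galactose, 35 uM ATP). After 1 h at room temperature, remaining ATP was measured luminescently.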
# [11] = Validation screen for small molecules that induce DNA re-replication in SW480 colon adenocarcinoma cells (AID 504364)
# Procedure, shortened: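 SW480 cells (250/well) exposed 48 h at 37 C, 5% CO2, then Hoechst-stained 40 min. Nuclear DNA content imaged by fluorescence scanning (405 nm excitation, 500-530 nm emission); re-replication scored as increased nuclei with elevated intensity.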
# [12] = target: Peptidyl-prolyl cis-trans isomerase NIMA-interacting 1 (Homo sapiens) (UniProt Q13526); assay: qHTS Validation Assay to Find Inhibitors of Pin1 (AID 504536; active means well fitted inhibition curve with a large enough effect in the polarisation, with a control signal flat, not every such curve was filed as active; the % refers to the polarisation)
# Sequence of Peptidyl-prolyl cis-trans isomerase NIMA-interacting 1 (Homo sapiens) (Q13526 whole entry, looked up): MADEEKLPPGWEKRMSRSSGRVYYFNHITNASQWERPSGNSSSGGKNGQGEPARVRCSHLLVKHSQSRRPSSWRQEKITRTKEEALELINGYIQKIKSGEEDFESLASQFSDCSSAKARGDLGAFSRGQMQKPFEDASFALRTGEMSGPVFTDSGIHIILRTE
# Procedure, shortened: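 Fluorescence polarization competition: compounds (titration) displace HiFluor-488-labeled Pin1-1b peptide from Pin1 (0.3 uM final) in pH 7.5 HEPES buffer with DTT, 10 min at room temperature; %Activity normalized to no-enzyme wells, curves fitted.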
# [13] = target: Phosphoglycerate kinase, glycosomal (Trypanosoma brucei brucei) (UniProt P07378); assay: qHTS Validation Assay to Find Inhibitors of Phosphoglycerate Kinase (AID 504547)
# Sequence of Phosphoglycerate kinase, glycosomal (Trypanosoma brucei brucei) (P07378 whole entry, looked up): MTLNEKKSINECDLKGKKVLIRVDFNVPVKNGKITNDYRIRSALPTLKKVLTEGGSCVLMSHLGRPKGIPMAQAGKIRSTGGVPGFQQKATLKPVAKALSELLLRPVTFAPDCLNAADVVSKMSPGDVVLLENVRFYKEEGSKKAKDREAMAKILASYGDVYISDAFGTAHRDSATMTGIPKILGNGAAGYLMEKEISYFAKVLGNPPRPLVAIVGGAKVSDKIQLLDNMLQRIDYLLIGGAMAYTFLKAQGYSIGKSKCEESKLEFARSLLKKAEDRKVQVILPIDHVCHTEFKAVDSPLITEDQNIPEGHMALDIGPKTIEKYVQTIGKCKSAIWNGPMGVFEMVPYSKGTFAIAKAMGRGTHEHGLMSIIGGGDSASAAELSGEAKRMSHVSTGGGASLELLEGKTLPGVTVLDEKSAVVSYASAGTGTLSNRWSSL
# Procedure, shortened: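 PGK activity was coupled to GAPDH (100nM final), which generates the unstable substrate 1,3-bisphosphoglycerate in-well. Reactions ran 60 minutes at room temperature in 100mM TEA pH 7.6, 5mM MgCl2, 0.01% Tween-20, then Kinase-Glo Plus luminescence was read.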
# [14] = target: phosphoglycerate mutase (Leishmania major) (UniProt Q4Q090); assay: qHTS Validation Assay to Find Inhibitors of Phosphoglycerate Mutase (AID 504548);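 further: end-point luminescence from Kinase-GloPlus after the PGAM reaction; series mostly up to about 58 µM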
# Sequence of phosphoglycerate mutase (Leishmania major) (Q4Q090 1-553): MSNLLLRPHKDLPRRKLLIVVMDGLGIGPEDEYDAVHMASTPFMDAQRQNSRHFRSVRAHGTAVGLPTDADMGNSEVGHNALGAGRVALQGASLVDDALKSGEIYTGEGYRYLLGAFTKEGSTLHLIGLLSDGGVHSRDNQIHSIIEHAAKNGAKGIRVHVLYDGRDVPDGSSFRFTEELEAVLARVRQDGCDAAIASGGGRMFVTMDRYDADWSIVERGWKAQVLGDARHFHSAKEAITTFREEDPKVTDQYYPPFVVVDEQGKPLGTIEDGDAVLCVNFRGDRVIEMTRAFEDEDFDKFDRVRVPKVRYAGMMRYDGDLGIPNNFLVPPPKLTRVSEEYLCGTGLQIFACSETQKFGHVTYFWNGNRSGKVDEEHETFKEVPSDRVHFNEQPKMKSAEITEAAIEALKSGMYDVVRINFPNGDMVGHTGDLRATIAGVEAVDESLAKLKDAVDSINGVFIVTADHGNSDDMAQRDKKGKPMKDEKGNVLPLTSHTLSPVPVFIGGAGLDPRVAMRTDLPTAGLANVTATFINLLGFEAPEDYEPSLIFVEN
# Procedure, shortened: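 Inhibition of L. major PGAM was assessed by Kinase-GloPlus luminescence following a 45-minute room-temperature reaction with enzyme at 1.25nM final.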
# [15] = target: Ubiquitin carboxyl-terminal hydrolase 1 (Homo sapiens) (UniProt O94782); assay: Inhibitors of USP1/UAF1: Pilot qHTS (AID 504865);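 further: rhodamine fluorescence freed from ubiquitin-rhodamine substrate followed over time; top concentration of the series differs between compounds; nearly all actives have a fitted effect of over 35% in size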
# Sequence of Ubiquitin carboxyl-terminal hydrolase 1 (Homo sapiens) (O94782 whole entry, looked up): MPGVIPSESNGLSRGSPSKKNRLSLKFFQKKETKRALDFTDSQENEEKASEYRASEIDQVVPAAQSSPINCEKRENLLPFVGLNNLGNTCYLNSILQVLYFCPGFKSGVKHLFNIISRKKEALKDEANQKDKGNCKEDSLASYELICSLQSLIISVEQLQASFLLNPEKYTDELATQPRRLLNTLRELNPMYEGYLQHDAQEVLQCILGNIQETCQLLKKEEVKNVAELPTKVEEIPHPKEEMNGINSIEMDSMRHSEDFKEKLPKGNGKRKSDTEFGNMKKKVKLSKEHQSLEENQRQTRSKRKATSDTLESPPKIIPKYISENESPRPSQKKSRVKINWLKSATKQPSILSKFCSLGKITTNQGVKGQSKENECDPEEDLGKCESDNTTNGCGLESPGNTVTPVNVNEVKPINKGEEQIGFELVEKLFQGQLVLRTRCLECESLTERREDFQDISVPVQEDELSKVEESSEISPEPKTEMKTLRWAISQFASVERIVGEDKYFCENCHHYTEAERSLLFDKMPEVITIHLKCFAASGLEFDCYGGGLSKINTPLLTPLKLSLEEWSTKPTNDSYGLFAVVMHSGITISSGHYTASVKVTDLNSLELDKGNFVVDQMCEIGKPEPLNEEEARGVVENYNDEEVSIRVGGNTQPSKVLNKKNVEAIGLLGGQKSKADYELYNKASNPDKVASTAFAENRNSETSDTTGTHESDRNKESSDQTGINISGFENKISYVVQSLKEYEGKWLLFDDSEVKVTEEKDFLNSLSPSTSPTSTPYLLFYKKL
# Procedure, shortened: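 Kinetic fluorescence assay: 1nM USP1/UAF1, 15 min compound preincubation, then 150nM Ub-Rho; 480/540 nm.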
# [16] = qHTS for Inhibitors of ATXN expression: Validation of Cytotoxic Assay (AID 588349); further: potency means the concentration at half of the fitted maximal effect
# Procedure, shortened: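 HEK293 cells treated with titrated compound for 72 hr at 37 degrees C; viability read as intracellular ATP by CellTiter Glo luminescence.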
# [17] = qHTS for Inhibitors of ATXN expression: Validation (AID 588378); further: nearly all actives have a fitted effect of over 75% in size; further: potency means the concentration at half of the fitted maximal effect
# Procedure, shortened: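 Validation of ATXN2 expression inhibitors uses a cell-based luciferase fusion reporter in HEK293 cells, with 24 h compound exposure and paired viability (fluorescence) and reporter (luminescence) end-point reads.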
# [18] = target: Thyrotropin receptor (Homo sapiens) (UniProt P16473); assay: qHTS Assay for Antagonists of the Thyroid Stimulating Hormone Receptor (AID 488980); further: series mostly up to about 58 µM
# Procedure, shortened: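 Cells expressing human TSHR (HEK293) are dispensed in HBSS/HEPES containing 70 uM RO 20-1724, compound is added, then TSH at EC80 (4 nM final). Antibody in lysis buffer follows, 30 minutes at room temperature before HTRF detection.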
# [19] = target: ATP-dependent 6-phosphofructokinase (Trypanosoma brucei brucei) (UniProt O15648); assay: qHTS Assay to Find Inhibitors of T. brucei phosphofructokinase: hit validation (AID 492961);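 further: luminescence reports ADP formed as PFK phosphorylates fructose-6-phosphate with ATP; series mostly up to about 51 µM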
# Procedure, shortened: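 Inhibition of parasite PFK is measured as reduced ADP formation, quantified via luciferase after ATP depletion. Assay used 0.1 mM ATP, 0.5 mM F6P, 1.25 nM enzyme, 45 min incubation.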
# [20] = target: Thyrotropin-releasing hormone receptor (Homo sapiens) (UniProt P34981); assay: qHTS for Small Molecule Agonists and Allosteric Enhancers of Human TRH Receptor: Validation Screen for Agonists (AID 493127;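 active means calcium activation more than 3 SD above the typical response in the agonist read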); settings: TRH receptor agonist cell assay; at 2 µM; stronger effect = higher value
# Procedure, shortened: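 TRHR cells loaded with fluo-8 calcium dye; FDSS kinetic fluorescence (Ex 480/Em 530) read at 1 s/cycle after 23 nL compound addition. Agonist-mode calcium response recorded before the 10 nM TRH (EC20) addition.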
compound,measurement,setting,value
NC(N)=Nc1nc(CSCC/C(N)=N/S(N)(=O)=O)cs1,Potency,[1],inactive
same,Potency,[2],inactive
same,outcome,[3],inactive
same,outcome,[4],inactive
same,outcome,[5],inactive
same,Potency,[6],inactive
same,outcome,[7],inactive
same,outcome,[8],inactive
same,viability change,[8],-0.651%
same,outcome,[9],inactive
same,outcome,[10],inactive
same,outcome,[11],inactive
same,outcome,[12],inactive
same,outcome,[13],inactive
same,outcome,[14],inactive
same,Potency,[15],inactive
same,Potency,[16],inactive
same,Potency,[17],inactive
CCN(CC)CCOC(=O)c1ccc(N)cc1,Potency,[1],inactive
same,Potency,[2],inactive
same,outcome,[3],inactive
same,outcome,[18],inactive
same,outcome,[4],inactive
same,outcome,[5],inactive
same,Potency,[6],inactive
same,outcome,[19],inactive
same,outcome,[7],inactive
same,activation,[20],-0.312% (inactive)
same,outcome,[8],inactive
same,viability change,[8],0.523%
same,outcome,[9],inactive
same,outcome,[10],inactive
same,outcome,[11],inactive
same,outcome,[12],inactive
same,outcome,[13],inactive
same,outcome,[14],inactive
same,Potency,[15],inactive
same,Potency,[16],inactive
same,Potency,[17],inactive
CC/C(=C(\c1ccccc1)c1ccc(OCCN(C)C)cc1)c1ccccc1,Potency,[1],17.8 µM (active)
same,Potency,[2],35.5 µM (active)
same,outcome,[3],inactive
same,outcome,[18],inactive
same,Potency,[6],inactive
same,outcome,[19],inactive
same,outcome,[7],inactive
same,activation,[20],-2.75% (inactive)
same,outcome,[8],inactive
same,viability change,[8],7.91%
same,outcome,[9],inactive
same,outcome,[10],inactive
same,outcome,[11],inactive
same,outcome,[12],inactive
same,outcome,[13],inactive
same,outcome,[14],inactive
same,Potency,[16],25.1 µM (active)
same,Potency,[17],22.4 µM (active)
